BH1578 lux ind – quorum light induction in luxS cqsA deficient V. cholerae; V. cholerae BH1578 lux reporter, luminescence, 6 h; activation, % at 18.7 µM; hit rate 0.16% among 350,000; AID 588436; in the data active means activation mostly above about 9.7%, no sharp cut-off
Y pestis TopoI – blocks Yersinia pestis topoisomerase I activity. Y. pestis Topo-I cleavage product accumulation, plate reader. AID 504884. hit rate 0.064% among 360,000. activity, % at 10 µM; in the data active means activity above about 50%, passing the limit was not always enough
CCHF vOTU inh-1 – blocks the CCHF virus ovarian tumor domain protease | AID 651958 | CCHFV vOTU protease, Pep-AMC fluorescence | inhibition, % at 11.5 µM | hit rate 0.55% among 370,000
PrPC surface inh – cell surface PrPC inhibition, primary TR-FRET screen; P04156; hit rate 0.43% among 370,000; inhibition, % at 13.8 µM; TR-FRET read-out; in the data active means inhibition above about 24%
CCHF vOTU inh-2 – CCHFV vOTU protease inhibition, confirmation | hit rate 17% among 1,900 | AID 686976 | Recombinant CCHFV vOTU, Pep-AMC fluorescence | shares compounds with CCHF vOTU inh-1 | inhibition, % at 11.5 µM
Hits are given with their value. Shown are actives, neighbours in structure and some others; about 1.1% of the full set was active somewhere. Unless noted, no stated cut-off is given here; in the data, active means inhibition above about 30%; inactive means the rest.

Screening O=C1Cc2ccccc2C(=O)N1Cc1ccccc1 returned BH1578 lux ind inactive, Y pestis TopoI inactive, CCHF vOTU inh-1 93.0, PrPC surface inh inactive and CCHF vOTU inh-2 90.6.
Nc1cccc2cc(S(=O)(=O)O)ccc12 was read as BH1578 lux ind inactive, Y pestis TopoI inactive, CCHF vOTU inh-1 32, PrPC surface inh inactive and CCHF vOTU inh-2 37.
`Cn1ncnc2c(=O)n(C)c(=O)nc1-2` gave BH1578 lux ind inactive and Y pestis TopoI inactive.
For CN(C)c1ccc(/C=N/NC(=O)c2cc(=O)[nH]c3ccccc23)cc1 the results were BH1578 lux ind inactive, Y pestis TopoI inactive, CCHF vOTU inh-1 32, PrPC surface inh inactive and CCHF vOTU inh-2 inactive.
`CCCCN(CCCC)S(=O)(=O)c1ccc(NC(=O)c2ccc([N+](=O)[O-])cc2Cl)cc1` gave BH1578 lux ind inactive, Y pestis TopoI inactive, CCHF vOTU inh-1 29.9, PrPC surface inh inactive and CCHF vOTU inh-2 inactive.
Cc1cc(=O)[nH]c(N/N=C/c2cc(C)n(CC(F)(F)F)c2C)n1 was read as BH1578 lux ind inactive, Y pestis TopoI inactive, CCHF vOTU inh-1 inactive and PrPC surface inh inactive.
CC(NC(=O)C(C)N1c2cccc3cccc(c23)S1(=O)=O)c1ccccc1 (stereo not drawn) was read as BH1578 lux ind inactive, Y pestis TopoI inactive, CCHF vOTU inh-1 31.7, PrPC surface inh inactive and CCHF vOTU inh-2 inactive.
CCCCN(C)C(=O)Cn1nc(-c2ccc(Cl)cc2)ccc1=O was read as BH1578 lux ind inactive, Y pestis TopoI inactive, CCHF vOTU inh-1 inactive and PrPC surface inh inactive.
CCCCCCCCN1C(=O)[C@@H](CC(=O)N2CCN(C(=O)C3CC3)CC2)C[C@@]2(C(=O)OC)C1=C[C@H](C1CCCC1)O[C@@H]2C was read as CCHF vOTU inh-1 33, PrPC surface inh inactive and CCHF vOTU inh-2 inactive.
`CCCn1nnnc1NCc1cccc(OC)c1` gave BH1578 lux ind inactive, Y pestis TopoI inactive, CCHF vOTU inh-1 inactive and PrPC surface inh inactive.
Screening O=C(Nc1cc(C(F)(F)F)ccc1F)C1Cc2c(-c3ccccc3Oc3ccccc3)ccnc2O1 (stereo not drawn) returned BH1578 lux ind inactive, Y pestis TopoI inactive, CCHF vOTU inh-1 36, PrPC surface inh inactive and CCHF vOTU inh-2 inactive.
Screening Cc1cccc(-n2ncc3c(NC(C)C)ncnc32)c1 returned BH1578 lux ind inactive, Y pestis TopoI inactive, CCHF vOTU inh-1 inactive and PrPC surface inh inactive.
Screening O=C(NC(=S)Nc1ccccc1N1CCCC1)c1ccccc1Br returned BH1578 lux ind inactive, Y pestis TopoI inactive, CCHF vOTU inh-1 34.0, PrPC surface inh inactive and CCHF vOTU inh-2 29.6.
For O=C1C(Cl)=C(NC(=O)c2ccccc2)C(=O)C(Cl)=C1NC(=O)c1ccccc1 the results were BH1578 lux ind inactive, Y pestis TopoI inactive, CCHF vOTU inh-1 97, PrPC surface inh inactive and CCHF vOTU inh-2 inactive.
For CC(C)C[C@H](NC(=O)c1nc[nH]c1C(=O)NCC(=O)OC(C)(C)C)C(=O)OCc1ccccc1 the results were BH1578 lux ind inactive, Y pestis TopoI inactive, CCHF vOTU inh-1 30.5, PrPC surface inh inactive and CCHF vOTU inh-2 inactive.
Cc1c(C(=O)NCc2ccco2)cccc1[N+](=O)[O-] was read as BH1578 lux ind inactive, Y pestis TopoI inactive, CCHF vOTU inh-1 inactive and PrPC surface inh inactive.
`CC(NC(N)=O)C12CC3CC(CC(C3)C1)C2` (stereo not drawn) gave BH1578 lux ind inactive, Y pestis TopoI inactive, CCHF vOTU inh-1 inactive and PrPC surface inh inactive.
For COc1cccc(C(C(=O)NC2CCCC2)N(C(=O)c2ccco2)c2ccccc2)c1OC (stereo not drawn) the results were BH1578 lux ind inactive, Y pestis TopoI inactive, CCHF vOTU inh-1 inactive and PrPC surface inh inactive.
O=C(C1CCCCC1)N1C[C@@H](O)[C@H](n2cc(C3CC3)nn2)C[C@@H]1c1ccc(Cl)cc1 was read as BH1578 lux ind inactive, Y pestis TopoI inactive, CCHF vOTU inh-1 inactive and PrPC surface inh inactive.
Screening CCCNC(=O)c1cc(C2CCCN(C(=O)c3cc(C(C)(C)C)nn3C)C2)on1 (stereo not drawn) returned BH1578 lux ind inactive, Y pestis TopoI inactive, CCHF vOTU inh-1 inactive and PrPC surface inh inactive.
`Cc1ccc(S(=O)c2ccc([N+](=O)[O-])c3nonc23)cc1` (stereo not drawn) gave BH1578 lux ind inactive, Y pestis TopoI inactive, CCHF vOTU inh-1 32, PrPC surface inh inactive and CCHF vOTU inh-2 inactive.
For COC(=O)c1ccc(NC(=O)CNCc2ccncc2)cc1 the results were BH1578 lux ind inactive, Y pestis TopoI inactive, CCHF vOTU inh-1 32, PrPC surface inh inactive and CCHF vOTU inh-2 inactive.

High-throughput results from PubChem BioAssay.
